Reference: PubChem BioAssay (Tox21)
Inconclusive results are not listed. The source made the active and inactive calls. Unless noted, the call rests on the fitted dose curve.

How the values were obtained:
[1] = Nuclear factor erythroid 2-related factor 2/antioxidant responsive element (Nrf2/ARE) small molecule agonists: qHTS cell viability counter screen in human keratinocytes (AID 1919968; active means well fitted curve in the direction sought with a large enough effect in the repeat runs; an effect the other way counts as inactive or inconclusive; further: nearly all actives have a fitted effect of over 55% in size)
Method in brief: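 In human HaCaT keratinocytes stably expressing an ARE-driven luciferase, compound exposure lasted 23 h at 37 C under 5% CO2. Viable cells are quantified with a protease-based fluorogenic reagent (CellTiter-Fluor) read 1 h after addition.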

[2] = Nuclear factor erythroid 2-related factor 2/antioxidant responsive element (Nrf2/ARE) small molecule agonists: luciferase reporter gene qHTS assay in human keratinocytes (AID 1919969); further: nearly all actives have a fitted effect of over 35% in size
[3] = biological target: Gonadotropin-releasing hormone receptor (Homo sapiens) (UniProt P30968); test: Human gonadotropin-releasing hormone receptor (GnRHR) small molecule agonists, calcium flux assay in GnRHR-HEK293 cells (AID 1920063); further: nearly all actives have a fitted effect of over 35% in size
Sequence of Gonadotropin-releasing hormone receptor (Homo sapiens) (P30968 whole entry, looked up): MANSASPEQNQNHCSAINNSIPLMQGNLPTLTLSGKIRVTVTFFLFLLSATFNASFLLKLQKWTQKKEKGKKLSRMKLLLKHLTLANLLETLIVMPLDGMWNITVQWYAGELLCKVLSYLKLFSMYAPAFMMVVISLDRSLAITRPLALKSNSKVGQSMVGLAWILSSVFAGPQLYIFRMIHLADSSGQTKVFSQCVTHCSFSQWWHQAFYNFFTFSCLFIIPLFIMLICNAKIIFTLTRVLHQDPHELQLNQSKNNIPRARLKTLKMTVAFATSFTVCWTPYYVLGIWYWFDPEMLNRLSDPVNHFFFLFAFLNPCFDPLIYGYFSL
Method in brief: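 Intracellular calcium rise is the read-out: engineered human GnRHR HEK293 cells, dye-loaded, are exposed to DMSO-dissolved compounds and fluorescence at Ex/Em 480/540 is tracked for 3 min.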

[4] = biological target: KiSS-1 receptor (Homo sapiens) (UniProt Q969F8); test: Human kisspeptin (KISS1R) small molecule agonists, calcium flux assay in KISS1R-HEK293 cells (AID 1920064; active means well fitted curve in the direction sought with a large enough effect in the repeat runs; an effect the other way counts as inactive or inconclusive)
Sequence of KiSS-1 receptor (Homo sapiens) (Q969F8 whole entry, looked up): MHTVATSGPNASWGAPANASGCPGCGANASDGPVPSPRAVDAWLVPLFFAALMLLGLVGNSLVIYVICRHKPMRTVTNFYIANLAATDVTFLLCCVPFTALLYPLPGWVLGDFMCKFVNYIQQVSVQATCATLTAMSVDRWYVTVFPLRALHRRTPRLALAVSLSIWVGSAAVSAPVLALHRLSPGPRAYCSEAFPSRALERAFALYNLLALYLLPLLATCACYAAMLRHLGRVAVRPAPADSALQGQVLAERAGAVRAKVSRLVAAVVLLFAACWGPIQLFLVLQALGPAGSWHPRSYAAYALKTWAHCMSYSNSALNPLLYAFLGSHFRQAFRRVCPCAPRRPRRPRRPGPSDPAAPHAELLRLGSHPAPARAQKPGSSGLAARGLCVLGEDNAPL
Method in brief: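 Concentration-response testing used 15 concentrations in triplicate on human KISS1R-expressing HEK293 cells. Calcium-dependent fluorescence (Ex/Em 480/540) was followed kinetically for 3 min after compound transfer.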

[5] = G protein-coupled receptor (GPCR) small molecule agonists, calcium flux assay: HEK293 wild type cell line counter screen (AID 1920065)
Method in brief: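 Fluorescence intensity signals activation. After overnight (18 h) culture and a 1 h calcium dye load at 37 C, compounds are added by pin tool and the plate read at 480/540 nm for 3 min in 1 s steps.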

[6] = p53 small molecule agonists, cell-based qHTS assay with human liver microsomes (AID 1963577);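 further: p53 response element beta-lactamase reporter cells with liver microsomes plus NADPH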
Method in brief: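 Steps: plate p53RE-bla cells, incubate 5 h at 37 C; add compound in DMSO; add microsomes (0.5 mg/mL final) and NADPH (0.5 mg/mL final); incubate 16 h at 37 C; add LiveBLAzer, 2 h RT; read fluorescence.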

[7] = p53 small molecule agonists, cell-based qHTS assay with rat liver microsomes (AID 1963578)
Method in brief: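 Metabolic activation is supplied by rat liver microsomes with NADPH (each 0.5 mg/mL final). p53RE-bla cells incubate with compound 16 h at 37 C; reporter activity is measured by LiveBLAzer fluorescence.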

[8] = p53 small molecule agonists, cell-based qHTS assay with human liver microsomes: qHTS cell viability counter screen (AID 1963579); further: nearly all actives have a fitted effect of over 45% in size
Method in brief: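 After the 460/530 nm beta-lactamase read, CellTiter-Glo was added to the same wells and luminescence measured after 30 min at room temperature, giving viability of p53RE-bla cells treated 16 h with compounds plus microsomes and NADPH.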

[9] = p53 small molecule agonists, cell-based qHTS assay with rat liver microsomes: qHTS cell viability counter screen (AID 1963580); further: nearly all actives have a fitted effect of over 45% in size
Method in brief: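 After the beta-lactamase ratio was read, CellTiter-Glo was added to the same wells and luminescence measured at 30 min; cells had been treated 16 h at 37 C with compounds, rat liver microsomes and NADPH (0.5 mg/mL final each).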

[10] = p53 small molecule agonists, cell-based qHTS assay: qHTS cell viability counter screen (AID 1963581); further: nearly all actives have a fitted effect of over 45% in size
Method in brief: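 Luminescence from CellTiter-Glo, reflecting ATP content, serves as the cytotoxicity measure; it is taken after the 2 h reporter substrate step in HCT-116 p53RE-bla cells dosed for 16 h at 37 C.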

[11] = p53 small molecule agonists, cell-based qHTS assay (AID 1963582; active means well fitted activation curve with a large enough effect in the signal ratio in the repeat runs, not every such curve was filed as active; the % refers to the signal ratio)
Method in brief: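 After plating, p53RE-bla cells sat 5 h in the incubator; compounds or DMSO vehicle were pinned in; a 16 h incubation at 37 C followed; FRET substrate was added and, 2 h later at RT, fluorescence was measured.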

[12] = biological target: 5-hydroxytryptamine receptor 2A (Homo sapiens) (UniProt P28223); test: 5-hydroxytryptamine receptor 2A (HTR2A) small molecule antagonists, cell-based qHTS assay (AID 1963586); further: nearly all actives have a fitted effect of over 45% in size
Sequence of 5-hydroxytryptamine receptor 2A (Homo sapiens) (P28223 whole entry, looked up): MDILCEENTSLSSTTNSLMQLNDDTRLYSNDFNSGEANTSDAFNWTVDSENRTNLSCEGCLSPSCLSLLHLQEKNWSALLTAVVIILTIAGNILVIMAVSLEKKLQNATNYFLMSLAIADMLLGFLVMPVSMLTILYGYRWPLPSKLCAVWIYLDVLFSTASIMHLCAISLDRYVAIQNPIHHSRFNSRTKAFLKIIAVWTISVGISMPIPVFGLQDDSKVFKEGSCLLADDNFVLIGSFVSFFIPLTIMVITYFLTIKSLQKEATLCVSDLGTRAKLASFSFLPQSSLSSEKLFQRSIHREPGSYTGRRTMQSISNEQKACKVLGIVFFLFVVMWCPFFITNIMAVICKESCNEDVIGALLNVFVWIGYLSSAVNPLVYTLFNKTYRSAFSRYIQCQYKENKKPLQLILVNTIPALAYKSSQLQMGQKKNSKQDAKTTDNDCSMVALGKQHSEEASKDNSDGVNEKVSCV
Method in brief: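 CHO cells stably expressing human HTR2A were plated for 18 h at 37 C, then loaded with calcium dye for 1 h. Compounds were preincubated 5 min at room temperature before DOI (4 nM solution) was added. Kinetic fluorescence was read for 3 min.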

[13] = biological target: 5-hydroxytryptamine receptor 2A (Homo sapiens) (UniProt P28223); test: 5-hydroxytryptamine receptor 2A (HTR2A) small molecule agonists, cell-based qHTS assay (AID 1963587); further: nearly all actives have a fitted effect of over 30% in size
Method in brief: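 CHO cells stably expressing human HTR2A, plated 18 h, loaded with calcium dye 1 h at 37 C. Agonist mode: compounds added and intracellular calcium fluorescence recorded kinetically for 2 min at 1 sec intervals.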

[14] = biological target: Muscarinic acetylcholine receptor M1 (Homo sapiens) (UniProt P11229); test: Cholinergic receptor muscarinic 1 (CHRM1) small molecule antagonists, cell-based qHTS assay (AID 1963588); further: nearly all actives have a fitted effect of over 40% in size
Sequence of Muscarinic acetylcholine receptor M1 (Homo sapiens) (P11229 whole entry, looked up): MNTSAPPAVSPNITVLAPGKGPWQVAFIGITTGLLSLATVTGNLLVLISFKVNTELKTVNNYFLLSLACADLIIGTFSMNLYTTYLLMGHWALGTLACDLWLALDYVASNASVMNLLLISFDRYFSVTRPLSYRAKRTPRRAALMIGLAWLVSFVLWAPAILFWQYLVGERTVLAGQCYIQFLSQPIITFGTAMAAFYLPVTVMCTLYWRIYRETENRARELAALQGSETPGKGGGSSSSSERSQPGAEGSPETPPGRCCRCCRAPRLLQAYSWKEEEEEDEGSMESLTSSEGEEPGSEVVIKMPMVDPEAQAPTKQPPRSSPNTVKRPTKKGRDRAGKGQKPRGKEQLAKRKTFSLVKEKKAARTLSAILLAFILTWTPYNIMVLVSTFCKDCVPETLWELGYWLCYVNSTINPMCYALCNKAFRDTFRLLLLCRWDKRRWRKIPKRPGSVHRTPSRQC
Method in brief: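 Compounds were tested at 15 concentrations in three independent runs. Dye-loaded CHRM1-CHO cells were exposed 5 min at room temperature before stimulation by acetylcholine added at 50nM. Intracellular calcium was read kinetically on FDSS for 3 min.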

[15] = biological target: Muscarinic acetylcholine receptor M1 (Homo sapiens) (UniProt P11229); test: Cholinergic receptor muscarinic 1 (CHRM1) small molecule agonists, cell-based qHTS assay (AID 1963589); further: nearly all actives have a fitted effect of over 35% in size
Method in brief: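 Fluorescent calcium dye reports M1 activation in stably transfected CHO cells. Compounds, 15 concentrations, added after 1 h dye loading at 37 C; kinetic reading at 1 sec intervals.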

[16] = cAMP Responsive Elements (CRE) small molecule agonists, cell-based qHTS assay (AID 1963590)
Method in brief: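 Compound exposure lasted 3 h at 37 C/5% CO2 in CRE-bla HEK 293T cells grown in assay medium with 10% dialyzed FBS and 25 mM HEPES. Reporter signal came from LiveBLAzer B/G FRET substrate, 2 h, room temperature.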

[17] = cAMP Responsive Elements (CRE) small molecule antagonists, cell-based qHTS assay (AID 1963591; active means well fitted inhibition curve with a large enough effect in the signal ratio in the repeat runs, not every such curve was filed as active; the % refers to the signal ratio)
Method in brief: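 Stimulation used NKH477 at a final 0.25 uM for 3 h in compound-treated CRE-bla HEK293T cells, seeded 18 h beforehand. Reporter activity was measured with LiveBLAzer B/G FRET substrate after 2 h at room temperature.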

[18] = biological target: Beta-2 adrenergic receptor (Homo sapiens) (UniProt P07550); test: Adrenergic beta2 receptor (ADRB2) small molecule antagonists, cell-based qHTS assay (AID 1963592); further: series mostly up to about 92 µM; nearly all actives have a fitted effect of over 50% in size
Sequence of Beta-2 adrenergic receptor (Homo sapiens) (P07550 whole entry, looked up): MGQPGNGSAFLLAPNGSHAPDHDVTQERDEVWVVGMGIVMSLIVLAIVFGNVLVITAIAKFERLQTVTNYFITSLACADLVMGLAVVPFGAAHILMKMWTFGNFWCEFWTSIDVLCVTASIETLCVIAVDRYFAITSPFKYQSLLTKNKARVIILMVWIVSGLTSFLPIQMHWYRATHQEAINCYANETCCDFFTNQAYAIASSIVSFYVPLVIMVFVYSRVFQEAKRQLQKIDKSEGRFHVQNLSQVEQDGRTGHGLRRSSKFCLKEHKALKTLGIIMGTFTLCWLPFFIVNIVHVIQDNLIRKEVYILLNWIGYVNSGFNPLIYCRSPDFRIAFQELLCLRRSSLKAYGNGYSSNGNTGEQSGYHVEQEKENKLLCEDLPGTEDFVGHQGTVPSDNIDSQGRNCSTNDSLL
Method in brief: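 Assay format: CHO-ADRB2 cells, 18-20hr seeding at 37C/5% CO2, then compound plus 1nM isoproterenol agonist mix for 0.5hr RT. Homogeneous time-resolved fluorescence cAMP detection after 1hr, expressed as 665/615 nm ratio.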

[19] = biological target: D(2) dopamine receptor (Homo sapiens) (UniProt P14416); test: Dopamine D2 receptor (DRD2) small molecule agonists, cell-based qHTS assay (AID 1963594); further: nearly all actives have a fitted effect of over 35% in size
Sequence of D(2) dopamine receptor (Homo sapiens) (P14416 whole entry, looked up): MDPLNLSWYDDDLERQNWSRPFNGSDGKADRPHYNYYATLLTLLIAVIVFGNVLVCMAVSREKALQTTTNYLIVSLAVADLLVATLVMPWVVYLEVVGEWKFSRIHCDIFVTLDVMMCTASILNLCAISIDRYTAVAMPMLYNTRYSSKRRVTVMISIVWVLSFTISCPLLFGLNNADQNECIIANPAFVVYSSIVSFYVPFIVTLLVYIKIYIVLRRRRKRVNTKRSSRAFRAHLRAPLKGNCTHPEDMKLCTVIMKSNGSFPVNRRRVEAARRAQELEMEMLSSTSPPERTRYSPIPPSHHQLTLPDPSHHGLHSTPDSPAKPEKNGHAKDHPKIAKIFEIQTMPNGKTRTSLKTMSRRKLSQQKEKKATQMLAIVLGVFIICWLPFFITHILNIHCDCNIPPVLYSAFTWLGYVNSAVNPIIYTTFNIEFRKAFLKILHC
Method in brief: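 HEK293 cells stably expressing human DRD2, pre-treated with PDE inhibitor Ro20-1724 (0.1 mM final) and compound 10 min at room temperature, then stimulated with NKH477 (200nM […]) for 30 min. cAMP read by HTRF (665/620 nm).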

[20] = biological target: D(2) dopamine receptor (Homo sapiens) (UniProt P14416); test: Dopamine D2 receptor (DRD2) small molecule antagonists, cell-based qHTS assay (AID 1963595; active means well fitted inhibition curve with a large enough effect in the signal ratio in the repeat runs, with a control signal flat; the % refers to the signal ratio)
Method in brief: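 Antagonist mode in DRD2-HEK293 cells: after compound addition with 0.1 mM Ro20-1724, cells received quinpirole (12 nM) and NKH477 (200 nM) for 30 min at room temperature; HTRF cAMP read after 1 h detection.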
On the % scale 0 is the no-effect control and ±100 the full control effect.

CC(=O)O[C@H](CC(=O)[O-])C[N+](C)(C)C
inactive: Potency [1] | Potency [2] | Potency [3] | Potency [4] | Potency [5] | Potency [6] | Potency [7] | Potency [8] | Potency [9] | Potency [10] | Potency [11] | Potency [12] | Potency [13] | Potency [14] | Potency [15] | Potency [16] | Potency [17] | Potency [18] | Potency [19] | Potency [20]

CCn1cc(C(=O)O)c(=O)c2cnc(N3CCNCC3)nc21
inactive: Potency [1] | Potency [2] | Potency [3] | Potency [4] | Potency [5] | Potency [6] | Potency [7] | Potency [8] | Potency [9] | Potency [10] | Potency [11] | Potency [12] | Potency [13] | Potency [14] | Potency [15] | Potency [16] | Potency [17] | Potency [18] | Potency [20]

CCCCCCCN
inactive: Potency [1] | Potency [2] | Potency [3] | Potency [4] | Potency [5] | Potency [6] | Potency [7] | Potency [8] | Potency [9] | Potency [10] | Potency [11] | Potency [12] | Potency [13] | Potency [14] | Potency [15] | Potency [16] | Potency [17] | Potency [18] | Potency [19] | Potency [20]

C=CCOC(=O)CCCCCC
inactive: Potency [1] | Potency [2] | Potency [3] | Potency [4] | Potency [5] | Potency [6] | Potency [7] | Potency [8] | Potency [9] | Potency [10] | Potency [11] | Potency [12] | Potency [13] | Potency [14] | Potency [15] | Potency [16] | Potency [17] | Potency [18] | Potency [19] | Potency [20]

CCC(=O)O[C@@H]1C[C@H]2CC[C@]1(C)C2(C)C
inactive: Potency [1] | Potency [2] | Potency [3] | Potency [4] | Potency [5] | Potency [6] | Potency [7] | Potency [8] | Potency [9] | Potency [10] | Potency [11] | Potency [12] | Potency [13] | Potency [14] | Potency [15] | Potency [16] | Potency [17] | Potency [18] | Potency [19] | Potency [20]

Cc1ccc2c(c1)OCC(=O)CO2
inactive: Potency [1] | Potency [2] | Potency [3] | Potency [4] | Potency [5] | Potency [6] | Potency [7] | Potency [8] | Potency [9] | Potency [10] | Potency [11] | Potency [12] | Potency [13] | Potency [14] | Potency [15] | Potency [16] | Potency [17] | Potency [18] | Potency [20]

O=C(O)Cc1cccc(-c2cc(CCCCCCc3ccc(O[C@H]4O[C@H](CO)[C@@H](O)[C@H](O)[C@@H]4O)c(-c4cccc(CC(=O)O)c4)c3)ccc2O[C@H]2O[C@H](CO)[C@@H](O)[C@H](O)[C@@H]2O)c1
inactive: activity change, negative = cytotoxicity [1] -1.5% [at 0.349 µM] | activity, positive = activation [2] -5.74% [at 0.349 µM] | activity change [3] -0.17% [at 0.217 µM, active compounds read high] | activation [4] -0.687% [at 0.29 µM] | activation [5] -0.122% [at 0.217 µM] | activation [6] -2.66% [at 0.249 µM] | activation [7] 1.81% [at 0.249 µM] | activity change, negative = cytotoxicity [8] 0.362% [at 0.249 µM] | activity change, negative = cytotoxicity [9] 2.63% [at 0.249 µM] | activity change, negative = cytotoxicity [10] -10.7% [at 0.249 µM] | activation [11] -0.0536% [at 0.249 µM] | activity, negative = inhibition [12] 2.29% [at 0.233 µM] | activation [13] 17.6% [at 0.292 µM] | activity, negative = inhibition [14] 12.9% [at 0.232 µM] | activation [15] -0.265% [at 0.29 µM] | activation [16] 1% [at 0.349 µM] | activity change, negative = inhibition [17] -10.4% [at 0.349 µM] | activity change, negative = inhibition [18] 2.66% [at 0.349 µM] | activation [19] -1.23% [at 0.349 µM] | activity change, negative = inhibition [20] -1.71% [at 0.348 µM]
